The results in this text go back to PubChem BioAssay (EPA / NIEHS).

Structures are written as SMILES. The source made the active and inactive calls. The calls were made as follows: active = hit-call score of the fitted dose curve at least 0.9, where 1 is the maximum; inactive = score below 0.9.

Read-out in this assay: Keratin 19 (KRT19), KRT19 (gene 3880)
The assay is described as follows: LTEA_HepaRG_KRT19: Life Technologies and Expression Analysis (LTEA) Assay for Keratin 19 (KRT19) using HepaRG (AID 2283512). The conditions noted are these: mRNA level, 48 h; actives raise or lower the signal. Here is the method: LTEA_HepaRG is a cell based, multiplexed-readout assay that uses HepaRG, a human liver cell line, with measurements taken at 48 hours after chemical dosing on a 96-well plate.LTEA_HepaRG_KRT19 is one of 102 assay component(s) measured in the LTEA HepaRG cell culture assay. It is a marker of Cell proliferation, survival, death.Data from the assay component LTEA_HepaRG_KRT19 was analyzed into 1 endpoint. This assay endpoint, LTEA_HepaRG_KRT19, was analyzed with bidirectional fitting relative to DMSO as the negative control and baseline of activity. Using a type of inducible reporter, measures of mRNA induction for gain or loss-of-signal activity can be used to understand regulation of transcription factor activity. To generalize the intended target to other relatable targets, this assay endpoint is annotated to the filaments intended target family, where the subfamily is keratin.
A total of 1060 chemcials from the ToxCast library were tested in eight-point concentration-response experiments. Cell culture and cytotoxicity assays were conducted at Thermo Fisher Scientific's Custom Services facility (Madison, WI). A single lot of human HepaRG cells (Thermo Fisher Scientific, Frederick, MD) was used for the cell culture experiments. 96-well format collagen type I coated plates of human HepaRG cells were prepared using established methods. Briefly, cryopreserved HepaRG cells were thawed, plated at a density of approximately 100,000 cells/well in HepaRG Thaw, Plate, and General Purpose media (HPRG770, Thermo Fisher Scientific), and incubated for 48 hours. 0.5% DMSO was selected as vehicle control to balance the requisite need of DMSO in HepaRG cultures to maintain differentiation (for example, baseline metabolism, proportions of hepatocytes vs. cholangiocytes), while enabling further hepatic receptor pathway activation (for example, PXR and CAR) in response to chemical exposure. 48 hours after plating, the culture medium was replaced with HepaRG Serum-Free Incudtion Media. Cells were exposed to each test chemical in duplicate and maintained in CO2 incubators for another 48 hours. Chemical plates were thawed to room temperature and 200x concentrations of treatment groups were prepared. 8-point conentration-reponse curves were made with the highest exposure at 100 uM, followed by half-log dilutions, all in 0.5% DMSO. Each test plate contained variouse controls, induction positive controls (1mM phenobarbital), cytotoxicity positive controls ([…] aflatoxin B1), vehicle controls (0.5% DMSO), and total lysis controls (0.5% DMSO). Cell morphology images were taken using an Essen IncuCyte FLR automated microscope, with six 96-well plates imaged in about 24 minutes. Images were captured and exported and JPEG files. Spent culture media was transfered to black-well plates for the LDH assay, and remaining media was sorted at -80 C for later use. Cells were treated with RLT buffer and frozen until shipped for gene expression analysis. Total RNA was isolated from the cell suspension in 75 uL of Buffer RLT (Qiagen, Germantown, MD 20874) by Quintiles/Expression Analysis (Durham, NC) using a custom isolation procedure. Total RNA from each plate well was transferred to a preamplification plate. Fluidigm's 96.96 Dynamic ArrayTM (Fluidigm, Amsterdam, the Netherlands) technology was used for gene expression analyses by quantitative reverse transcription polymerase chain reaction (qRT-PCR, performed by Quintiles/Expression Analysis, Durham, NC)89. Standard TaqManTM Assays (Applied Biosystems/ThermoFisher Scientific, Foster City, CA) were used to assess the expression of 93 genes selected based on their selectivity and sensitivity to important hepatic receptors known to be modulated by environmental chemicals; importance in human hepatocyte functionality; and hepatotoxicity. […]
As to `CCCCCCCCCCCCCCCCOS(=O)(=O)O`, the call was inactive.

Consider `COc1cc2c(c(OC)c1OC)-c1ccc(OC)c(=O)cc1[C@@H](NC(C)=O)CC2`, for which the result was inactive.

As for `CCc1ccc(O)c(C(C)(C)C)c1`, the compound was called inactive. As to `Cc1ncc([C@@H](CCCCCCc2ccc3c(n2)NCCC3)CC(=O)O)cn1`, the result was inactive.

As for `Cc1nc(-c2ccccn2)ncc1C(=O)Nn1cc(C)c2cc(F)ccc21`, the outcome was inactive. Take `c1ccc2c(c1)-c1cccc3c1c-2cc1ccccc13`: the AC50 is 1.4 µM (active).

Regarding `O=C(NO)C1(NS(=O)(=O)c2ccc(Oc3ccc(F)cc3)cc2)CCOCC1`, the AC50 was 71.4 µM (active). On to `CCOC(N)=O`, for which the result was inactive. On the same count and under the same terms, to `CCCc1ccccc1` belongs “inactive”; to `CCCCCCCCN(C)C`, “inactive”. For the compound `OCCOCCOCCO`, the call was inactive. As for `CCCCCCCC/C=C\CCCCCCCC(=O)OC[C@@H](O)[C@H]1OC[C@H](O)[C@H]1O`, the compound was classed as inactive. On to `CCCCC(CC)C(=O)OCCOCCOCCOC(=O)C(CC)CCCC` (stereo not given), for which the compound was classed as inactive. For `CCOc1ccc2[nH]cc(C(=O)NCc3ccccc3)c(=O)c2n1`, the AC50 is 12.1 µM (active). On to `O=C(O)c1ccc2c(c1)nc(C(=O)NC1CCN(C3CC3)CC1)n2Cc1cc(-c2ccc(Cl)s2)on1`, for which the compound was called inactive. Take `CCCCCCOC(=O)CC(CC(=O)OCCCCCC)(OC(=O)CCC)C(=O)OCCCCCC`: the result was inactive. With `Cc1nccn1-c1ccc(Sc2cccc(C3(C(N)=O)CCOCC3)c2)cc1`, the AC50 was 6.52 µM (active). Regarding `O=C(O)[C@H](O)[C@@H](O)C(=O)O`, the call was inactive. In the case of `C=CCc1cc(S(=O)(=O)c2ccc(O)c(CC=C)c2)ccc1O`, the AC50 is 50 µM (active). `OC(CCl)CCl`: the result was inactive. In the case of `O=C1CN(N=Cc2ccc([N+](=O)[O-])o2)C(=O)N1`, the AC50 was 88.7 µM (active). Consider `NC(N)=O`, for which the outcome was inactive.

On to `CCCCCOC(C)=O`, for which the call was inactive. The same measure, in the same setting: to `C[C@]12C=CC(=O)C=C1CC[C@H]1[C@@H]3C[C@@H](O)[C@](O)(C(=O)CO)[C@@]3(C)C[C@H](O)[C@@]12F` belongs “inactive”; to `OC[C@H]1O[C@@H]2O[C@H]3[C@H](O)[C@@H](O)[C@@H](O[C@H]4[C@H](O)[C@@H](O)[C@@H](O[C@H]5[C@H](O)[C@@H](O)[C@@H](O[C@H]6[C@H](O)[C@@H](O)[C@@H](O[C@H]7[C@H](O)[C@@H](O)[C@@H](O[C@H]1[C@H](O)[C@H]2O)O[C@@H]7CO)O[C@@H]6CO)O[C@@H]5CO)O[C@@H]4CO)O[C@@H]3CO`, “inactive”; to `Nc1ccn([C@@H]2O[C@H](CO)[C@@H](O)[C@@H]2O)c(=O)n1`, “inactive”. Take `COCc1nnc(-c2ccc[n+]([O-])c2)n1-c1c(Cl)c(Cl)cc2[nH]c(=O)c(=O)[nH]c12`: the compound was classed as inactive. For `O=S1(=O)CCCO1`, the compound was classed as inactive. For the compound `Cc1ccc(S(=O)(=O)NC(=O)NN2CCCCCC2)cc1`, the compound was classed as inactive. For the compound `NNC(=O)c1ccncc1`, the outcome was inactive.

Take `CCCOc1ccc(S(=O)(=O)N2CCN(CC)CC2)cc1-c1nc2c(CC)n(Cc3ccccn3)nc2c(=O)[nH]1`: the outcome was inactive. As for `CCc1cccc(CC)c1N`, the compound was classed as inactive. Regarding `CCCCN1C(=O)[C@@H]([C@H](O)C2CCCCC2)NC(=O)C12CCN(Cc1ccc(Oc3ccc(C(=O)O)cc3)cc1)CC2`, the result was inactive.

`NC(=O)N(O)[C@@H]1COc2cc(OCc3ccccc3)ccc21`: the call was inactive.

As for `CCCCCCCC1CCC(=O)O1` (stereo not given), the compound was called inactive.

Take `CCN(CC)C(=S)SSC(=S)N(CC)CC`: the call was inactive. Take `COS(C)(=O)=O`: the outcome was inactive. On the same count and under the same terms, in the case of `O=C(O)c1cccc(C(=O)O)c1` it was “inactive”; in that of `CCCCCCCCCC`, “inactive”. On to `O=S(=O)(O)c1ccc(N=Nc2c(O)ccc3cc(S(=O)(=O)O)ccc23)cc1`, for which the compound was called inactive.

A word on the AC50: it is the concentration at which the activity in the assay is half-maximal.
